# Measurements published in PubChem BioAssay.
# Several values for one entry are separate records, joined by “and”; a condition that tells them apart may be missing. Equal values may be shown once. Activity calls are given as the source filed them.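 The calls were made as follows, unless noted: active = compounds whose cell count with miR-34 switched on is under 0.7 times the count with it off; inactive = the rest.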
# Tests used:
# [1] = test system: Aerobactin synthetase IucA (Klebsiella pneumoniae); assay: inhibition of K. pneumoniae IucA enzyme – biochemical, Tocris library, absorbance (AID 1345561; call rule not given here;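 also: 100% = enzyme without compound and 0% = no enzyme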); settings: purified IucA enzyme assay, absorbance (OD) read-out; stronger effect = lower value;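 tested at 8 µM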
# [2] = viability loss with induced miR-34 in A549 – imaging, A549 dox-inducible miR-34, nuclei and caspase counts, primary screen (AID 1347080); settings: A549 miR-34 inducible, Hoechst nuclei count, 48 h
# [3] = MELAS cybrid and Rieske KO viability enhancers – cell-based, MELAS cybrids, Rieske KO mouse fibroblasts, CellTiter-Glo, primary screen (AID 1508586;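 active = mean z-score across replicates of 1.96 or higher in either the MELAS or the Rieske mutant cell line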;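 also: z relative to plate mean and SD of compound and empty wells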); settings: low glucose
# [4] = galactose survival enhancers in mitochondrial complex I cybrids – cell-based, galactose medium, ATP luminescence, primary screen (AID 1645843;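 active = z-score of at least 1.8 in each of two replicates, scored against plate mean and spread of sample wells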;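 also: positive z means more ATP and so rescue of galactose-driven cybrid death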); settings: complex I mutant cybrid cells, 72 h, stronger effect = higher value
# [5] = growth inhibition, single agent or in combination, cell-based, chromothripsis tumors, cisplatin or BGB combos (AID 1671449; in the data active = inhibition above about 80%;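 also: cells exposed for 96 hours; 0% = vehicle DMSO and 100% = killing by high DMSO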); settings: LFS_MB_P medulloblastoma cells
# [6] = growth inhibition, single agent and combos, cell-based, chromothripsis tumors, cisplatin or BGB combos (AID 1671450; in the data active = inhibition above about 80%;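 also: cells exposed to compound for four days; 0% = vehicle DMSO and 100% = cell killing by high DMSO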); settings: HDN33 neuroblastoma cells, stronger effect = higher value
# [7] = growth inhibition, single agents and combos, ICB984, cell-based, cisplatin or BGB combos, synergistic combos for chromothripsis tumors (AID 1671451; call rule not given here;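 also: cells exposed for 96 hours before readout; 0% = vehicle DMSO and 100% = killing by high DMSO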); settings: ICB984 medulloblastoma cells, drug combinations, stronger effect = higher value
# [8] = growth inhibition, single agents and combos, LFS_MB_1R, cell-based, cisplatin or BGB combos, synergistic combos for chromothripsis tumors (AID 1671452; in the data active = inhibition above about 80%;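 also: cells exposed for 96 hours before readout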); settings: LFS_MB_1R medulloblastoma cells, stronger effect = higher value
# [9] = growth inhibition, single agents and combos, HTB85, cell-based, BGB or cisplatin IC20 combos, synergistic combos for chromothripsis tumors (AID 1671453; in the data active = inhibition above about 80%;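 also: cells exposed for 96 hours before readout; 0% = vehicle DMSO and 100% = high DMSO killing control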); settings: HTB85 osteosarcoma cells, drug combinations, stronger effect = higher value
# [10] = growth inhibition, single agents and combos, CRL2098, cell-based, BGB or cisplatin IC20 combos, synergistic combos for chromothripsis tumors (AID 1671454; in the data active = inhibition above about 80%;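 also: cells exposed for 96 h before readout; 0% = vehicle DMSO and 100% = killing by high DMSO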); settings: CRL2098 osteosarcoma cells, drug combinations, stronger effect = higher value
# [11] = growth inhibition, single agents and combos, HD-MB03, cell-based, BGB or cisplatin IC20 combos, synergistic combos for chromothripsis tumors (AID 1671455; in the data active = inhibition above about 83%;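 also: 0% = vehicle DMSO and 100% = high DMSO as cytotoxic control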); settings: HD-MB03 medulloblastoma cells, stronger effect = higher value
# [12] = growth inhibition, single agents and combos, UWB1.289, cell-based, BGB or cisplatin combos, synergistic combos for chromothripsis tumors (AID 1671456; in the data active = inhibition above about 80%;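 also: cells exposed to compound for four days; 0% = vehicle DMSO and 100% = killing by high DMSO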); settings: UWB1.289 ovarian carcinoma cells, stronger effect = higher value
# [13] = growth inhibition, single agents and combos, LFS_MB_2R, cell-based, cisplatin combos, synergistic combos for chromothripsis tumors (AID 1671457; in the data active = inhibition above about 80%;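 also: cells exposed to compound for four days before readout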); settings: LFS_MB_2R medulloblastoma cells, stronger effect = higher value
# [14] = growth inhibition, MDA-MB-436, cell-based, BGB or cisplatin combos, synergistic combos for chromothripsis tumors (AID 1671458; call rule not given here;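 also: cells exposed for 96 hours; 0% = vehicle DMSO and 100% = killing by high DMSO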); settings: MDA-MB-436 breast carcinoma growth inhibition, drug combinations, stronger effect = higher value
# [15] = UWB1.289_BRCA1 ovarian cancer growth, cell-based, BGB or cisplatin combinations (AID 1671459; in the data active = inhibition above about 80%); settings: UWB1.289 BRCA1 ovarian carcinoma, drug combinations, stronger effect = higher value
# [16] = drug combination toxicity in non-malignant astrocytes – cell-based, BGB or cisplatin IC20 combos, cytotoxicity control for chromothriptic childhood tumor combination screen (AID 1671460; in the data active = inhibition above about 80%;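 also: cells exposed to compounds for 96 hours before viability readout; 0% = vehicle and 100% = killing control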); settings: Human astrocytes, viability inhibition, drug combinations, at 0.5 µM, stronger effect = higher value
# [17] = BT084 cell growth, single and combined drugs, ICGC_MB145, cisplatin and BGB IC40 combos (AID 1671461; in the data active = inhibition above about 80%;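 also: cells exposed to drugs for 96 hours; 0% = vehicle DMSO and 100% = high DMSO full killing control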); settings: BT084 medulloblastoma cells, drug combinations, stronger effect = higher value
# [18] = RCMB18 cell growth, single agent and combined, cisplatin and BGB IC40 combos (AID 1671462; in the data active = inhibition above about 80%;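 also: cells exposed to compound for four days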); settings: RCMB18 medulloblastoma cells, stronger effect = higher value
# [19] = CRL1545 cell growth, single agent and combined, cisplatin and BGB IC20 combos (AID 1671464; in the data active = inhibition above about 80%;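 also: cells exposed to compound for 96 hours before readout; 0% = vehicle DMSO and 100% = high DMSO killing control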); settings: CRL1545 osteosarcoma cells, stronger effect = higher value
# [20] = P. berghei load reduction in hepatocytes – cell-based, HepG2, luciferase luminescence, HepG2 viability, primary screen (AID 624349; in the data active = parasite load remaining mostly below about 12%, no sharp cut-off; inactive = mostly above about 10%;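 also: 100% = mean of DMSO negative control wells on the same plate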); settings: P. berghei liver stage in HepG2, luciferase luminescence, concentration not given here; parasite load remaining: stronger effect = lower value; viability: measured here: HepG2 viability without parasites
# [21] = stronger effect = lower value, cell number ratio, induced over uninduced
# [22] = measured here: relative caspase fold change +Dox/-Dox
# [23] = measured here: total cells with miR-34 induction, stronger effect = lower value
# [24] = measured here: total cells without miR-34 induction
# [25] = MELAS cybrid survival, CellTiter-Glo 48 h, stronger effect = higher value
# [26] = Rieske KO mouse fibroblast survival, CellTiter-Glo 72 h
# [27] = measured here: combination with BGB IC40, at 0.05 µM
# [28] = measured here: with BGB IC20 combination, at 0.5 µM
# [29] = measured here: with cisplatin IC20 combination, at 0.5 µM
# [30] = measured here: combination with cisplatin, at 0.5 µM
# [31] = measured here: combination with cisplatin, at 5 µM
smiles,measurement,setting,value
O=C(COc1cccc2c(=O)[nH]ccc12)c1ccccc1,remaining activity,[1],129% (inactive)
same,fold change,[2]; [21],0.93 (inactive) and 0.917 (inactive)
same,fold change,[2]; [22],0.39 and 1.29
same,cell count,[2]; [23],8870 and 8400
same,cell count,[2]; [24],9530 and 9170
same,z-score,[3]; [25],-0.468 (inactive)
same,z-score,[3]; [26],0.438
same,z-score,[4],-0.28 (inactive)
same,inhibition,"[5]; at 0.5 µM, stronger effect = higher value",-16.5% (inactive)
same,inhibition,"[5]; measured here: combination with BGB IC20, at 0.005 µM",-16.8%
same,inhibition,"[5]; measured here: combination with BGB IC40, at 0.005 µM",-36.3%
same,inhibition,[5]; [27],-53.7%
same,inhibition,"[5]; measured here: combination with cisplatin, at 0.5 µM, stronger effect = higher value",-36.1%
same,inhibition,"[5]; measured here: combination with cisplatin, at 5 µM, stronger effect = higher value",-39.6%
same,inhibition,"[6]; BGB combo, at 5 µM",-30.5%
same,inhibition,[6]; at 0.5 µM,-19.3% (inactive)
same,inhibition,"[6]; cisplatin combo, at 5 µM",0.128%
same,inhibition,[6]; [28],-14.4%
same,inhibition,[6]; [29],-33.6%
same,inhibition,"[6]; single agent, at 5 µM",5.27%
same,inhibition,"[7]; BGB IC20 combo, at 0.005 µM",-2.15%
same,inhibition,"[7]; BGB IC40 combo, at 0.005 µM",-17.7%
same,inhibition,"[7]; BGB IC40 combo, at 0.05 µM",-10.1%
same,inhibition,[7]; at 0.5 µM,-21.4% (inactive)
same,inhibition,"[7]; cisplatin combo, at 0.05 µM",-14.1%
same,inhibition,"[7]; cisplatin combo, at 0.5 µM",-12.6%
same,inhibition,"[7]; cisplatin combo, at 5 µM",-29.1%
same,inhibition,"[7]; measured here: 5 uM single agent, at 5 µM",-6.87%
same,inhibition,[8]; at 0.5 µM,-3.67% (inactive)
same,inhibition,[8]; [27],3.04%
same,inhibition,[8]; [30],4.91%
same,inhibition,[8]; [31],-55.9%
same,inhibition,[9]; at 0.5 µM,-2.5% (inactive)
same,inhibition,"[9]; measured here: with BGB IC20, at 0.5 µM",-2.96%
same,inhibition,"[9]; measured here: with BGB IC20, at 5 µM",-14.8%
same,inhibition,"[9]; measured here: with cisplatin IC20, at 0.5 µM",-15.8%
same,inhibition,"[9]; measured here: with cisplatin IC20, at 5 µM",-9.52%
same,inhibition,"[9]; single agent, at 5 µM",-11.8%
same,inhibition,[10]; at 0.5 µM,-77.2% (inactive)
same,inhibition,"[10]; measured here: combination with BGB at IC20, at 0.5 µM",-43.7%
same,inhibition,"[10]; measured here: combination with cisplatin at IC20, at 0.5 µM",-122%
same,inhibition,[11]; at 0.5 µM,-12.7% (inactive)
same,inhibition,"[11]; measured here: combo with BGB at IC20, at 0.5 µM",-9.35%
same,inhibition,"[11]; measured here: combo with cisplatin at IC20, at 0.5 µM",-24.1%
same,inhibition,[12]; at 0.5 µM,-8.68% (inactive)
same,inhibition,"[12]; measured here: inhibition with BGB combination, at 0.05 µM",-22.4%
same,inhibition,"[12]; measured here: inhibition with cisplatin combination, at 0.05 µM",-23.8%
same,inhibition,[13]; at 0.5 µM,-15.2% (inactive)
same,inhibition,[13]; [30],-23.3%
same,inhibition,[13]; [31],-11.3%
same,inhibition,[14]; at 0.5 µM,-8.48% (inactive)
same,inhibition,"[14]; measured here: BGB combination, at 0.5 µM",-12.1%
same,inhibition,"[14]; measured here: BGB combination, at 5 µM",-20.7%
same,inhibition,"[14]; measured here: cisplatin combination, at 0.5 µM",-11.8%
same,inhibition,"[14]; measured here: cisplatin combination, at 5 µM",-15.5%
same,inhibition,"[15]; BGB combination, concentration series, at 5 µM",17.1%
same,inhibition,[15]; at 0.5 µM,-4.72% (inactive)
same,inhibition,"[15]; cisplatin combination, concentration series, at 5 µM",-1.24%
same,inhibition,[16],18.8% (inactive)
same,inhibition,[16]; measured here: combo with BGB IC20,3.19%
same,inhibition,[16]; measured here: combo with cisplatin IC20,27.2%
same,inhibition,[17]; at 0.5 µM,-16.5% (inactive)
same,inhibition,"[17]; cisplatin combination, at 0.5 µM",-34.9%
same,inhibition,"[17]; cisplatin combination, at 5 µM",-2.7%
same,inhibition,"[17]; measured here: BGB IC40 combination 0.05 uM, at 0.05 µM",-29.5%
same,inhibition,"[17]; single agent, at 5 µM",2.36%
same,inhibition,[18]; at 0.5 µM,-1.53% (inactive)
same,inhibition,"[18]; cisplatin combo, at 5 µM",-22.8%
same,inhibition,"[18]; measured here: BGB IC40 combination, at 0.05 µM",-14.7%
same,inhibition,[18]; [30],-4%
same,inhibition,"[18]; single agent, at 5 µM",-18.5%
same,inhibition,[19]; at 0.5 µM,-12.7% (inactive)
same,inhibition,[19]; [28],-33.3%
same,inhibition,[19]; [29],-4%
same,inhibition,"[19]; single agent, at 0.05 µM",2.29%
same,inhibition,"[19]; single agent, at 5 µM",-29.9%
O=C1C(=O)N(Cc2ccc(Cl)c(Cl)c2)c2ccccc21,remaining activity,[1],89.3% (inactive)
same,fold change,[2]; [21],0.946 (inactive) and 0.932 (inactive)
same,fold change,[2]; [22],0.72 and 1.49
same,cell count,[2]; [23],8180 and 7960
same,cell count,[2]; [24],8650 and 8540
same,z-score,[3]; [25],-0.161 (inactive)
same,z-score,[3]; [26],-0.14
same,z-score,[4],-0.685 (inactive)
NC(=O)N1c2ccccc2CC(O)c2ccccc21 (stereo not given),remaining activity,[1],111% (inactive)
same,fold change,[2]; [21],0.942 (inactive)
same,fold change,[2]; [22],0.846
same,cell count,[2]; [23],8870
same,cell count,[2]; [24],9420
same,z-score,[4],-0.055 (inactive)
COc1cc(NC(=O)c2ccccn2)ccc1Cl,remaining activity,[1],122% (inactive)
same,fold change,[2]; [21],1.03 (inactive) and 0.942 (inactive)
same,fold change,[2]; [22],0.59 and 1.55
same,cell count,[2]; [23],7300 and 8170
same,cell count,[2]; [24],7110 and 8670
same,z-score,[3]; [25],0.202 (inactive)
same,z-score,[3]; [26],0.293
same,z-score,[4],1.19 (inactive)
COc1ccc(C(=O)Nc2sc3c(c2C(N)=O)CCCC3)cc1OC,parasite load remaining,[20],36.2% (inactive)
same,viability,[20],126%
same,remaining activity,[1],100% (inactive)
same,fold change,[2]; [21],0.968 (inactive) and 0.928 (inactive)
same,fold change,[2]; [22],0.55 and 1.37
same,cell count,[2]; [23],7430 and 8340
same,cell count,[2]; [24],7670 and 8990
same,z-score,[3]; [25],-0.293 (inactive)
same,z-score,[3]; [26],0.823
same,z-score,[4],1.42 (inactive)
O=C(O)COc1cccc(-c2ocnc2-c2nc(-c3ccccc3)c(-c3ccccc3)o2)c1,remaining activity,[1],118% (inactive)
same,fold change,[2]; [21],0.961 (inactive)
same,fold change,[2]; [22],0.827
same,cell count,[2]; [23],8540
same,cell count,[2]; [24],8890
same,z-score,[4],0.465 (inactive)
CCCCCCCCCCCCCCCCn1cc[n+](Cc2ccccc2)c1C,parasite load remaining,[20],41.6% (inactive)
same,viability,[20],156%
same,remaining activity,[1],93.9% (inactive)
same,fold change,[2]; [21],0.951 (inactive) and 0.701 (inactive)
same,fold change,[2]; [22],0.478 and 0.77
same,cell count,[2]; [23],1020 and 275
same,cell count,[2]; [24],1080 and 392
same,z-score,[3]; [25],0.978 (inactive)
same,z-score,[3]; [26],-3.72
same,z-score,[4],-0.7 (inactive)
NC(=O)c1sc(-c2ccsc2)cc1N,remaining activity,[1],88.4% (inactive)
same,fold change,[2]; [21],0.841 (inactive) and 0.869 (inactive)
same,fold change,[2]; [22],0.888 and 1.88
same,cell count,[2]; [23],8280 and 7870
same,cell count,[2]; [24],9850 and 9060
same,z-score,[3]; [25],-0.221 (inactive)
same,z-score,[3]; [26],-0.163
same,z-score,[4],0.36 (inactive)
COc1cc2ncnc(Nc3ccc(Cl)cc3F)c2cc1OC,remaining activity,[1],98.6% (inactive)
same,fold change,[2]; [21],0.989 (inactive) and 1 (inactive)
same,fold change,[2]; [22],0.8 and 1.6
same,cell count,[2]; [23],5840 and 6100
same,cell count,[2]; [24],5900 and 6080
same,z-score,[3]; [25],-0.209 (inactive)
same,z-score,[3]; [26],-0.0991
same,z-score,[4],0.365 (inactive)
